# Several values for one entry are separate records, joined by “and”; a condition that tells them apart may be missing. Equal entries are not always repeated. Some structures have more than one record in an assay (separate samples or runs), and their calls can disagree. Activity calls are given as the source filed them. How the source made its calls: active means hit-call score of the fitted dose curve at least 0.9, where 1 is the maximum; inactive means score below 0.9.
# Assay: CCTE_Shafer_MEA_dev_spike_duration_mean: CCTE's Neural Network Formation Assay for Mean Spike Duration, Shafer Lab (AID 2284051);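 further: mean network spike duration pooled as area under curve over DIV 5 to 12 recordings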;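 on AC50: potency for a decrease in mean network spike duration versus DMSO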
# Method in brief: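 Spontaneous activity was recorded on days 5, 7, 9 and 12 from rat cortical cultures grown on microelectrode arrays and dosed continuously from day 0, with media and compound renewed after the DIV 5 and 9 recordings. Network-spike duration was collapsed by area under the curve.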
Structure (SMILES),outcome,AC50
OB(O)O,inactive,
CC(C)(c1ccc(O)cc1)c1ccc(O)cc1,inactive,15 µM (active)
CCCCC(CC)CN1C(=O)C2C3C=CC(C3)C2C1=O (configuration not stated),inactive,
CCN(CC)C(=O)c1cccc(C)c1,inactive,
CCCCOCCOCCOCc1cc2c(cc1CCC)OCO2,inactive,
C#CCOC(=O)[C@@H](C)Oc1ccc(Oc2ncc(Cl)cc2F)cc1,inactive,
CSC(=O)c1cccc2nnsc12,inactive,
CCCN(CCC)C(=O)SCC,inactive,
CC1(C)C(C=C(Cl)Cl)C1C(=O)OCc1cccc(Oc2ccccc2)c1 (configuration not stated),,21.3 µM (active) and 10.1 µM (active)
COCCO,inactive,
S=C(S)NCCNC(=S)S.[Mn+2].[S-]C([S-])=NCCN=C([S-])[S-].[Zn+2],inactive,2.42 µM (active)
O=C(O)c1ccccc1,inactive,
Oc1ccc(C(c2ccc(O)cc2)C(Cl)(Cl)Cl)cc1,,4.75 µM (active)
S=C([S-])NCCNC(=S)[S-].[Mn+2],inactive,
Cc1nn(C)c(Oc2ccccc2)c1C=NOCc1ccc(C(=O)OC(C)(C)C)cc1,,0.00141 µM (active)

# Assay: CCTE_Shafer_MEA_dev_network_spike_duration_std: CCTE's Neural Network Formation Assay for Standard Deviation of Network Spike Duration, Shafer Lab (AID 2284052);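 further: hits are decreases in network spike duration SD versus DMSO vehicle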
# Method in brief: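 Network spike duration variability was collapsed across recordings on days 5, 7, 9 and 12 by trapezoidal area-under-curve and fitted downward against DMSO. Cultures were rat cortical neurons on PEI-coated MEA plates, dosed continuously from plating, refed with compound DIV 5/9.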
Structure (SMILES),outcome,AC50
OB(O)O,inactive,
CC(C)(c1ccc(O)cc1)c1ccc(O)cc1,inactive,
CCCCC(CC)CN1C(=O)C2C3C=CC(C3)C2C1=O (configuration not stated),inactive,
CCN(CC)C(=O)c1cccc(C)c1,inactive,
CCCCOCCOCCOCc1cc2c(cc1CCC)OCO2,inactive,
C#CCOC(=O)[C@@H](C)Oc1ccc(Oc2ncc(Cl)cc2F)cc1,inactive,
CSC(=O)c1cccc2nnsc12,inactive,
CCCN(CCC)C(=O)SCC,inactive,
CC1(C)C(C=C(Cl)Cl)C1C(=O)OCc1cccc(Oc2ccccc2)c1 (configuration not stated),inactive,
COCCO,inactive,
S=C(S)NCCNC(=S)S.[Mn+2].[S-]C([S-])=NCCN=C([S-])[S-].[Zn+2],inactive,
O=C(O)c1ccccc1,inactive,
Oc1ccc(C(c2ccc(O)cc2)C(Cl)(Cl)Cl)cc1,inactive,
S=C([S-])NCCNC(=S)[S-].[Mn+2],inactive,
Cc1nn(C)c(Oc2ccccc2)c1C=NOCc1ccc(C(=O)OC(C)(C)C)cc1,,0.000953 µM (active)

# Assay: CCTE_Shafer_MEA_dev_per_network_spike_spike_number_mean: CCTE's Neural Network Formation Assay for Mean Number of Spikes in a Network Spike, Shafer Lab (AID 2284053);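 on AC50: fitted as decrease in spikes per network spike relative to DMSO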
# Method in brief: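 Mean spike count within each network spike, taken in a 0.05 s window at its peak, was recorded on days 5, 7, 9 and 12 and integrated as trapezoidal area under the curve. Rat cortical cultures on MEA plates received continuous compound from day 0, refreshed at medium changes on DIV 5 and 9.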
Structure (SMILES),outcome,AC50
OB(O)O,inactive,
CC(C)(c1ccc(O)cc1)c1ccc(O)cc1,inactive,15 µM (active)
CCCCC(CC)CN1C(=O)C2C3C=CC(C3)C2C1=O (configuration not stated),inactive,
CCN(CC)C(=O)c1cccc(C)c1,inactive,
CCCCOCCOCCOCc1cc2c(cc1CCC)OCO2,inactive,
C#CCOC(=O)[C@@H](C)Oc1ccc(Oc2ncc(Cl)cc2F)cc1,inactive,
CSC(=O)c1cccc2nnsc12,inactive,
CCCN(CCC)C(=O)SCC,inactive,
CC1(C)C(C=C(Cl)Cl)C1C(=O)OCc1cccc(Oc2ccccc2)c1 (configuration not stated),,17.3 µM (active) and 10.1 µM (active)
COCCO,inactive,
S=C(S)NCCNC(=S)S.[Mn+2].[S-]C([S-])=NCCN=C([S-])[S-].[Zn+2],inactive,
O=C(O)c1ccccc1,inactive,
Oc1ccc(C(c2ccc(O)cc2)C(Cl)(Cl)Cl)cc1,,3.73 µM (active)
Cc1nn(C)c(Oc2ccccc2)c1C=NOCc1ccc(C(=O)OC(C)(C)C)cc1,,0.00249 µM (active)

# Source: PubChem BioAssay (EPA / NIEHS)
